{"source": "PubChem BioAssay (NCI)", "note": "Compounds without any hit were thinned out: in the full panel of roughly 83,000, 20% have a hit.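 Cells were grown in 96-well plates and exposed to the test compound at a single concentration for 48 hours; results are reported as percent growth, with values below 10 considered active.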 A number with no mark means an inactive call. Activity calls are given as the source filed them."}
{"tested_on": "NCI-H322M lung", "test": "NCI-60 one-dose screen, 48 h (100 = growth as untreated, 0 = no growth, -100 = all killed)", "settings": "10 µM unless noted", "procedure": "Growth inhibition of the NCI-H322M human Non-Small Cell Lung tumor cell line is measured as a screen for anti-cancer activity. Cells are grown in 96 well plates and exposed to the test compound for 48 hours. Compounds are tested at a single concentration, which is 10^-5 M for most compounds. The reported endpoint is percent growth (GI% or GIPRCNT), where numbers from 0 - 100% represent growth inhibition, and numbers from -100% - 0 represent cell death. For example, a value of 40 represents 60% growth inhibition. A value of 0 means no net growth occurred over the course of the experiment. A value of -40 indicates 40% of cells at the beginning of the experiment died by the end of the experiment. A value of -100 means all cells are dead at the end of the experiment.\nNCI-60 Human Tumor Cell Lines Screen was performed using the standard one-dose NCI protocol, which is described in more detail at https://dtp.cancer.gov/discovery_development/nci-60/default.htm.\nCompounds with GIPRCNT values below 10 were considered active. Activity score was based on GIPRCNT using the following formula: […]\nScore is 0 for GIPRCNT values of 100 or above, 50 for GIPRCNT values of 0, and 100 for GIPRCNT values of -100."}
{"smiles": "CC(=O)OC[C@H]1OC(Sc2sc(C(=O)c3ccc(Br)cc3)c(N)c2-c2nc3ccccc3s2)[C@H](OC(C)=O)[C@@H](OC(C)=O)[C@@H]1OC(C)=O", "note": "(stereo not given in full)", "growth": "83.5%"}
{"smiles": "CCOC(=O)c1c2c(n3ccc(NC(=O)OC(C)(C)C)cc13)C(=O)c1ncccc1C2=O", "growth": "-19.5% (active)"}
{"smiles": "CCOC(=O)c1c(-c2ccc(Cl)cc2)c(C#N)c(=O)n(-c2ccccc2CC)c1N", "growth": "78.7%"}
{"smiles": "CC(C)(C)c1ccc(/C=C/C(=O)Nc2ccc(O)cc2)cc1", "growth": "78%"}
{"smiles": "O=c1c2c3c(sc2nc(N/N=C/c2ccc(Br)cc2)n1Cc1ccccc1)CCCC3", "growth": "71.4%"}
{"smiles": "Cn1cc(-c2csc(-c3cccc(F)c3)n2)c2cccnc21", "growth": "-22% [100 µM] (active)"}
{"smiles": "C=C(C)[C@@H]1CC=C2c3sc(-c4ccc(C)cc4)nc3C[C@@H](C)[C@]2(C)C1", "growth": "101%"}
{"smiles": "CCOC(=O)c1csc(NC(=O)COc2cccc(/C=C3\\Oc4cc(OC)ccc4C3=O)c2)n1", "growth": "99.7%"}
{"smiles": "CCc1c2c(nc3ccc(OC(=O)NCc4ccc(B5OC(C)(C)C(C)(C)O5)cc4)cc13)-c1cc3c(c(=O)n1C2)COC(=O)[C@]3(O)CC", "growth": "5.73% (active)"}
{"smiles": "COC(=O)[C@]12CC[C@@H](C)[C@H](C)[C@@H]1C1=CC[C@@H]3[C@@]4(C)C(C=O)=C[C@@](C)(COC(=O)c5ccco5)[C@@H]4C(=O)C[C@@]3(C)[C@]1(C)CC2", "growth": "69.6%"}
{"smiles": "C=CCSc1nc2ccccc2cc1/C=N/O", "growth": "81.4%"}
{"smiles": "CC(C)(C)OC(=O)Nc1ccc2c(c1)C(NC(=O)Nc1cccc(C#N)c1)CC(C)(C)O2", "note": "(stereo not given)", "growth": "73.6%"}
{"smiles": "O=C(Cc1ccc(F)c(F)c1)Nc1cc(C2(C(F)(F)F)CC2)nn1Cc1ccccc1", "growth": "13.4%"}
{"smiles": "Cc1ccc(Nc2nc(N)nc(CSCC(=O)NN)n2)cc1", "growth": "100%"}
{"smiles": "CCc1ccccc1-n1c(N)c(C#N)c(-c2ccc(N(C)C)cc2)c(C#N)c1=O", "growth": "86.3%"}
{"smiles": "C=CCn1c(C)nc2cc(Nc3nc(Cl)nc4ccccc34)ccc21", "growth": "109%"}
{"smiles": "O=C(COc1ccc(/C=C2\\Oc3ccccc3C2=O)cc1)c1ccc(Cl)cc1", "growth": "126%"}
{"smiles": "Cc1ccc(C(=O)C2=C(O)C(=O)N(Cc3cccnc3)C2c2ccccc2F)o1", "note": "(stereo not given)", "growth": "108%"}
{"smiles": "CSc1n(Cc2ccc3ccccc3c2)c(C)c[n+]1Cc1ccc2ccccc2c1", "growth": "40.5%"}
{"smiles": "COc1cccc(/C=C/C(=O)c2c(C)nc3ccccc3c2/C=C/c2ccc(C)cc2)c1OC", "growth": "82.1%"}
{"smiles": "Fc1c[c-]c(-c2ccccn2)c(F)c1.[CH3-].[Pt+2].c1ccc(P(C[PH+](c2ccccc2)c2ccccc2)c2ccccc2)cc1", "growth": "2.51% (active)"}
{"smiles": "COc1ccc2c(c1)O/C(=C/c1ccc(OCC(=O)c3ccccc3)cc1)C2=O", "growth": "97.2%"}
{"smiles": "COc1ccc(/C=C/c2c(C(=O)/C=C/c3ccc(F)cc3)c(C)nc3ccccc23)cc1", "growth": "82.7%"}
{"smiles": "COC(=O)/C=C1\\S/C(=N\\NS(=O)(=O)c2ccc(C)cc2)N(c2ccccc2)C1=O", "growth": "99.6%"}
{"smiles": "COc1ccc2nc(NNC(=O)c3cnccn3)c3cccn3c2c1", "growth": "8.34% (active)"}
{"smiles": "Cc1ccc(Cc2cnc(NC(=O)c3ccc4noc(-c5ccccc5)c4c3)s2)cc1", "growth": "88.5%"}
{"smiles": "O=C(N=c1oc2ccccc2cc1-c1cc2ccccc2[nH]1)c1ccc(Cl)cc1", "growth": "53.5%"}
{"smiles": "Cc1cccc(NC(=O)CSc2nc3ccccc3[nH]2)c1", "growth": "97%"}
{"smiles": "CC1CC2Oc3ccc(Cl)cc3C(=O)N2O1", "note": "(stereo not given)", "growth": "126%"}
{"smiles": "O=c1c2cc(F)ccc2sc2c(NCCN3CCCCC3)nc3ccccc3c12", "growth": "70.9%"}
{"smiles": "CCCCCCCCCCCCCCCCCC1=NCCN1CCOC1=C(Cl)C(=O)c2ccccc2C1=O", "growth": "80.5%"}
{"smiles": "CC(=O)O[C@]1(C(C)=O)CCC2C3C[C@H](C)C4=CC(=O)CC[C@]4(C)C3CC[C@@]21C", "note": "(stereo not given in full)", "growth": "95.7%"}
{"smiles": "Clc1cccc(Cl)c1C(Nc1nc2ccccc2s1)Nc1nc2ccccc2s1", "growth": "106%"}
{"smiles": "CC(C)CC(NC(=O)CN(Cc1ccccc1)S(C)(=O)=O)C(=O)O", "note": "(stereo not given)", "growth": "93.8%"}
{"smiles": "Cc1nc2ccccc2n1CC1NC(=O)NC1=O", "note": "(stereo not given)", "growth": "97.7%"}
{"smiles": "COc1cc2c(cc1-c1c(C)noc1C)ncc1nc(C3CCCCC3)n(C3CCC(OC(F)F)CC3)c12", "note": "(stereo not given)", "growth": "54.7%"}
{"smiles": "COc1ccccc1CNCCCN1C(=O)c2ccc3c4c(ccc(c24)C1=O)C(=O)N(CCCNCCCCN)C3=O", "growth": "-10.1% (active)"}
{"smiles": "O=C(c1ccc(Nc2nccc(NCCCCNc3ccnc4cc(Cl)ccc34)n2)cc1)N1CCCCC1", "growth": "51.3%"}
{"smiles": "O=C(Nc1ccccc1)Nc1cccc(Oc2nnc(Cl)c3ccccc23)c1", "growth": "47.3%"}
{"smiles": "O=C1N=c2cc3c(cc2=C/C1=C/c1sc(=S)n(CCc2ccc(O)cc2)c1O)OCCO3", "growth": "95.9%"}
